Results as given in PubChem BioAssay (EPA / NIEHS).
Active and inactive are the calls of the source. Rule for the calls: active = hit-call score of the fitted dose curve at least 0.9, where 1 is the maximum; inactive = score below 0.9.

How the values were obtained:
Conditions in all cases: mRNA level, 48 h; actives raise or lower the signal
[1] = read-out: Cyclin D2 (CCND2), CCND2 (gene 894); assay: LTEA_HepaRG_CCND2: Life Technologies and Expression Analysis (LTEA) Assay for Cyclin D2 (CCND2) using HepaRG (AID 2283449);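 note: CCND2 transcript measured by TaqMan qRT-PCR and normalised to three housekeeping genes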
Method in brief: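 Chemicals in 0.5% DMSO, eight half-log concentrations from 100 uM top, were applied in duplicate for 48 h to human HepaRG cells in serum-free induction medium. CCND2 mRNA by TaqMan qRT-PCR, normalised to ACTB/GAPDH/POLR2A; bidirectional fit versus DMSO.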

[2] = read-out: Cyclin Dependent Kinase Inhibitor 1A (CDKN1A), CDKN1A (gene 1026); assay: LTEA_HepaRG_CDKN1A: Life Technologies and Expression Analysis (LTEA) Assay for Cyclin Dependent Kinase Inhibitor 1A (CDKN1A) using HepaRG (AID 2283450)
Method in brief: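 HepaRG, 48 h dosing, 8-pt half-log series from 100 uM top, 0.5% DMSO vehicle, duplicates. Readout: TaqMan qRT-PCR of CDKN1A transcript, housekeeping-normalized (ACTB, GAPDH, POLR2A). Up/down curve fit relative to DMSO.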

[3] = read-out: Cyclin D1 (CCND1), CCND1 (gene 595); assay: LTEA_HepaRG_CCND1: Life Technologies and Expression Analysis (LTEA) Assay for Cyclin D1 (CCND1) using HepaRG (AID 2283451)
Method in brief: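 qRT-PCR (Fluidigm 96.96 array) read-out of transcript level, housekeeping-normalized (ACTB/GAPDH/POLR2A). HepaRG cells, 48 h chemical exposure, 8-point half-log series from 100 uM, 0.5% DMSO vehicle; gain or loss relative to DMSO baseline.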

[4] = read-out: catalase (CAT), CAT (gene 847); assay: LTEA_HepaRG_CAT: Life Technologies and Expression Analysis (LTEA) Assay for catalase (CAT) using HepaRG (AID 2283452)
Method in brief: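 HepaRG cells in serum-free induction medium, 0.5% DMSO vehicle, exposed 48 h in duplicate over 8 half-log concentrations from 100 uM. CAT mRNA measured by qRT-PCR, normalized to ACTB, GAPDH, POLR2A; bidirectional fit versus DMSO.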

[5] = read-out: flavin-containing dimethylaniline monooxygenases 3 (FMO3), FMO3 (gene 2328); assay: LTEA_HepaRG_FMO3: Life Technologies and Expression Analysis (LTEA) Assay for flavin-containing dimethylaniline monooxygenases 3 (FMO3) using HepaRG (AID 2283453)
Method in brief: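 Differentiated HepaRG cells in serum-free induction medium, exposed 48 h in duplicate to 8 half-log concentrations up to 100 uM in 0.5% DMSO. FMO3 mRNA by qRT-PCR, normalized to ACTB, GAPDH, POLR2A; bidirectional fit vs DMSO.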

[6] = read-out: Cytochrome P450 (CYP1A1), CYP1A1 (gene 1543); assay: LTEA_HepaRG_CYP1A1: Life Technologies and Expression Analysis (LTEA) Assay for Cytochrome P450 (CYP1A1) using HepaRG (AID 2283454)
Method in brief: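 qRT-PCR read-out: CYP1A1 transcript normalized to three housekeeping genes, fitted bidirectionally against 0.5% DMSO vehicle baseline. Human HepaRG cells, 48 h chemical exposure, 8-point half-log series topping at 100 uM.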

[7] = read-out: CFLAR gene, CFLAR (gene 8837); assay: LTEA_HepaRG_CFLAR: Life Technologies and Expression Analysis (LTEA) Assay for CFLAR gene using HepaRG (AID 2283455)
Method in brief: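 Differentiated HepaRG cells in serum-free induction medium were exposed 48 h in duplicate to eight half-log concentrations up to 100 uM in 0.5% DMSO; mRNA measured by TaqMan qRT-PCR, normalized to ACTB, GAPDH, POLR2A; bidirectional fitting versus DMSO.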

[8] = read-out: Forkhead box O1 (FOXO1), FOXO1 (gene 2308); assay: LTEA_HepaRG_FOXO1: Life Technologies and Expression Analysis (LTEA) Assay for Forkhead box O1 (FOXO1) using HepaRG (AID 2283456)
Method in brief: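 Differentiated HepaRG cells, in serum-free induction medium with 0.5% DMSO, exposed 48 h in duplicate to 8-point half-log series from 100 uM. FOXO1 mRNA measured by TaqMan qRT-PCR, normalized to ACTB, GAPDH, POLR2A; bidirectional fit versus DMSO.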

[9] = read-out: growth arrest and DNA damage 45 (GADD45A), GADD45A (gene 1647); assay: LTEA_HepaRG_GADD45A: Life Technologies and Expression Analysis (LTEA) Assay for growth arrest and DNA damage 45 (GADD45A) using HepaRG (AID 2283458)
Method in brief: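 Cells plated and cultured 48 h, switched to serum-free induction medium, then dosed for 48 h (100 uM top, half-log dilutions, 0.5% DMSO). RNA was isolated and transcript measured by Fluidigm qRT-PCR.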

[10] = read-out: Forkhead box O3 (FOXO3), FOXO3 (gene 2309); assay: LTEA_HepaRG_FOXO3: Life Technologies and Expression Analysis (LTEA) Assay for Forkhead box O3 (FOXO3) using HepaRG (AID 2283459)
Method in brief: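 Differentiated human HepaRG cells, 48 h post-plating, exposed in duplicate for 48 h in serum-free induction medium; 8-point half-log series from 100 uM in 0.5% DMSO. FOXO3 mRNA by TaqMan qRT-PCR, normalized to ACTB/GAPDH/POLR2A; bidirectional fit versus DMSO.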

[11] = read-out: growth arrest and DNA damage 45 (GADD45B), GADD45B (gene 4616); assay: LTEA_HepaRG_GADD45B: Life Technologies and Expression Analysis (LTEA) Assay for growth arrest and DNA damage 45 (GADD45B) using HepaRG (AID 2283461)
Method in brief: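 qRT-PCR read-out (Fluidigm TaqMan, housekeeping-normalized) of mRNA change in human HepaRG cells after 48 h chemical exposure; 8-point curve, top 100 uM, half-log steps, 0.5% DMSO vehicle; gain or loss fitted relative to DMSO baseline.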

[12] = read-out: ABC Transporter (ABCC3), ABCC3 (gene 8714); assay: LTEA_HepaRG_ABCC3: Life Technologies and Expression Analysis (LTEA) Assay for ABC Transporter (ABCC3) using HepaRG (AID 2283462)
Method in brief: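 qRT-PCR read-out of ABCC3 transcript, normalized to three housekeeping genes (ACTB, GAPDH, POLR2A), after 48 h chemical exposure of human HepaRG cells. Eight half-log concentrations, highest 100 uM, in 0.5% DMSO; gain or loss fitted relative to DMSO baseline.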

[13] = read-out: ABC Transporter (ABCB11), ABCB11 (gene 8647); assay: LTEA_HepaRG_ABCB11: Life Technologies and Expression Analysis (LTEA) Assay for ABC Transporter (ABCB11) using HepaRG (AID 2283463)
Method in brief: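 Differentiated human HepaRG cells in serum-free induction medium, dosed in duplicate for 48 h. Eight-point half-log series from 100 uM in 0.5% DMSO; ABCB11 mRNA by qRT-PCR, normalized to ACTB, GAPDH, POLR2A, fitted bidirectionally versus DMSO.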

[14] = read-out: ABC Transporter (ABCC2), ABCC2 (gene 1244); assay: LTEA_HepaRG_ABCC2: Life Technologies and Expression Analysis (LTEA) Assay for ABC Transporter (ABCC2) using HepaRG (AID 2283464)
Method in brief: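 qRT-PCR (TaqMan, Fluidigm array) read-out of ABCC2 mRNA, normalized to three housekeeping genes. Differentiated HepaRG cells were treated 48 h in serum-free induction medium with 8-point half-log series from 100 uM in 0.5% DMSO; curves fitted bidirectionally relative to DMSO.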

[15] = read-out: Broad substrate specificity ATP-binding cassette transporter ABCG2 (Homo sapiens) (UniProt Q9UNQ0); assay: LTEA_HepaRG_ABCG2: Life Technologies and Expression Analysis (LTEA) Assay for ABC Transporter (ABCG2) using HepaRG (AID 2283465)
Method in brief: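 Differentiated HepaRG cells were exposed for 48 h in serum-free induction medium to 8 half-log concentrations, top 100 uM, in 0.5% DMSO. ABCG2 mRNA was measured by qRT-PCR, normalized to ACTB, GAPDH and POLR2A, with bidirectional fitting versus DMSO.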

[16] = read-out: ATP-citrate lyase (ACLY), ACLY (gene 47); assay: LTEA_HepaRG_ACLY: Life Technologies and Expression Analysis (LTEA) Assay for ATP-citrate lyase (ACLY) using HepaRG (AID 2283466)
Method in brief: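 Differentiated HepaRG cells exposed 48 h in serum-free induction medium to eight half-log concentrations up to 100 uM in 0.5% DMSO, duplicates. Transcript measured by Fluidigm TaqMan qRT-PCR, normalized to ACTB, GAPDH, POLR2A; bidirectional fit versus DMSO.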

[17] = read-out: Peroxisomal acyl-coenzyme A oxidase 1 (ACOX1) gene, ACOX1 (gene 51); assay: LTEA_HepaRG_ACOX1: Life Technologies and Expression Analysis (LTEA) Assay for Peroxisomal acyl-coenzyme A oxidase 1 (ACOX1) gene using HepaRG (AID 2283467)
Method in brief: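 HepaRG cells, plated 48 h then switched to serum-free induction medium, were exposed in duplicate for 48 h to 8-point half-log concentrations up to 100 uM in 0.5% DMSO. ACOX1 mRNA was measured by qRT-PCR, normalized to ACTB/GAPDH/POLR2A, and fitted bidirectionally versus DMSO.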

[18] = read-out: Alkaline Phosphatase, Placental (ALPP) gene, ALPP (gene 250); assay: LTEA_HepaRG_ALPP: Life Technologies and Expression Analysis (LTEA) Assay for Alkaline Phosphatase, Placental (ALPP) gene using HepaRG (AID 2283468)
Method in brief: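 qRT-PCR readout of ALPP mRNA (Fluidigm TaqMan), normalized to ACTB/GAPDH/POLR2A, after 48 h chemical exposure of HepaRG cells; 8-point half-log series, top 100 uM, 0.5% DMSO vehicle. Bidirectional curve fit versus DMSO baseline.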

[19] = read-out: ABC Transporter (ABCB1), ABCB1 (gene 5243); assay: LTEA_HepaRG_ABCB1: Life Technologies and Expression Analysis (LTEA) Assay for ABC Transporter (ABCB1) using HepaRG (AID 2283460)
Method in brief: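 HepaRG cells exposed in duplicate for 48 h in serum-free induction medium to eight half-log concentrations up to 100 uM in 0.5% DMSO. ABCB1 mRNA quantified by qRT-PCR, normalised to ACTB, GAPDH and POLR2A; fitted bidirectionally versus DMSO.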

Measured: AC50

Broad substrate specificity ATP-binding cassette transporter ABCG2 (Homo sapiens), sequence (Q9UNQ0 whole entry, looked up): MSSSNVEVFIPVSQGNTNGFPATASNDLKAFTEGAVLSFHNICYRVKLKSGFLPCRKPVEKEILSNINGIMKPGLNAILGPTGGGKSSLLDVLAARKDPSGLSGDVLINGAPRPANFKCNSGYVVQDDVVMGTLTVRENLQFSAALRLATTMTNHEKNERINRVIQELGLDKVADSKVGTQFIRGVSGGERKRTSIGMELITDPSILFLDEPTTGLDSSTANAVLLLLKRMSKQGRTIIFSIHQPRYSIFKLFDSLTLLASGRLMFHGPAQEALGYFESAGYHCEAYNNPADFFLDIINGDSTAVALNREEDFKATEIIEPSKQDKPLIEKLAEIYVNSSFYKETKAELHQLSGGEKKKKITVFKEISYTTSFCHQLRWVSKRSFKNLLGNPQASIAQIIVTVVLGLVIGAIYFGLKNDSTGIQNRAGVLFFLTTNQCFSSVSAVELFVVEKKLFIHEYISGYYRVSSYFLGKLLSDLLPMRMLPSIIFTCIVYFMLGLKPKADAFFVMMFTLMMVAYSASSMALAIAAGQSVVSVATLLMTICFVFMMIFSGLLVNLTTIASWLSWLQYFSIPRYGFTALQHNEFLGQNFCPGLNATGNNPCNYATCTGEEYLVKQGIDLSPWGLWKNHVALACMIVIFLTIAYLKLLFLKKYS

CCCCCCCC=O
inactive: [1] | [2] | [3] | [5] | [7] | [8] | [9] | [10] | [11] | [12] | [13] | [14] | [15] | [16] | [17] | [18]
active: [4] 1.44 µM | [6] 50 µM

CCCCCCCCCCCCCCCC
inactive: [1] | [2] | [3] | [4] | [5] | [7] | [8] | [9] | [10] | [19] | [11] | [12] | [13] | [14] | [15] | [16] | [17] | [18]
active: [6] 50 µM

FC(F)(F)C(F)(F)C(F)(F)C(F)(F)C(F)(F)C(F)(F)CCI
inactive: [1] | [2] | [3] | [4] | [5] | [6] | [7] | [8] | [9] | [10] | [11] | [12] | [13] | [14] | [15] | [16] | [17] | [18]

CCCCCCCCCCCCCCCCCC(=O)O
inactive: [1] | [2] | [3] | [4] | [5] | [7] | [8] | [9] | [10] | [19] | [11] | [12] | [13] | [14] | [15] | [16] | [17] | [18]
active: [6] 50 µM
